Screening data as filed in PubChem.
In the library only some 3.1% were active in any assay of this set; here they are far more common.
PriA SSB inh – inhibitors of Klebsiella pneumoniae PriA binding to SSB C-terminal tail, primary screen, biochemical, AlphaScreen | AID 1272365, 2023 | AlphaScreen SSBct-PriA binding, biotinylated peptide | inhibition, % at 33 µM | actives 0.6% (n = 430,000) | PriA–SSB C-terminal tail interaction (Klebsiella pneumoniae); in the data active means inhibition mostly above about 37%, no sharp cut-off; inactive means mostly below about 20%;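 further: plate controls were negative control peptide for no effect and reference peptide for full effect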
Anthrax LF prot – Bacillus anthracis LF protease inhibitors, primary screen, biochemical, multiplex microsphere, MLPCN library; Lethal factor (Bacillus anthracis), P15917; multiplex microsphere protease cleavage assay; inhibition, % at 10 µM; actives 0.12% (n = 360,000); AID 588501, 2011; further: plate controls were buffer without enzyme for full effect and enzyme alone for no effect
Target sequence (P15917 whole entry, looked up): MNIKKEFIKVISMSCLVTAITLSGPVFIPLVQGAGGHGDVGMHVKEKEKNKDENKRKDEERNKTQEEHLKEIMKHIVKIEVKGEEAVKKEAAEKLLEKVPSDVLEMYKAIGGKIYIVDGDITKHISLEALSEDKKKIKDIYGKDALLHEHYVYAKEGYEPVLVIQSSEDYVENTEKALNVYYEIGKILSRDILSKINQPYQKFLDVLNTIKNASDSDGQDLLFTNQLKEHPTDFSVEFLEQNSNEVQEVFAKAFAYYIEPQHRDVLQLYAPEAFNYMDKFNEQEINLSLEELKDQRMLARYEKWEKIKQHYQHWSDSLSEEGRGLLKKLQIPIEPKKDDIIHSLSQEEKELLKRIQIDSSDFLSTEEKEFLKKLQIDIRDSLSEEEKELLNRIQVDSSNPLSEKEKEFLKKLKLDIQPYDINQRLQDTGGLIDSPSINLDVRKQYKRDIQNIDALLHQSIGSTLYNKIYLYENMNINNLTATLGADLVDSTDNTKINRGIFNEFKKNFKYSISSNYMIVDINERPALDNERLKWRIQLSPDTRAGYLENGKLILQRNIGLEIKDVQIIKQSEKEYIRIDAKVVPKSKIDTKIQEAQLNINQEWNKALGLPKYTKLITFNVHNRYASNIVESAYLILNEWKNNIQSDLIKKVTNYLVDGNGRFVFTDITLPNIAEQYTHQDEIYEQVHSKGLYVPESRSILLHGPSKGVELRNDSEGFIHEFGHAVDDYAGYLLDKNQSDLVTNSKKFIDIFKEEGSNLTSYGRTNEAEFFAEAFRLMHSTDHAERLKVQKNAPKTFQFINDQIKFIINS
Autofluor counter – compound fluorescence in toxin protease inhibitor counterscreen. fluorescence intensity (test concentration not listed). AID 624483. compound autofluorescence counterscreen, microsphere flow cytometry; hits give high values. actives 3.1% (n = 360,000); in the data active means fluorescence intensity above about 16000; inconclusive means no clear call, values can overlap the other calls
BoNT A protease – BoNT/A light chain protease inhibitors, primary screen, biochemical, flow cytometry, MLPCN library; Botulinum neurotoxin type A light chain protease (Clostridium botulinum A str. ATCC 3502); multiplex microsphere protease substrate cleavage; inhibition, % at 10 µM; actives 0.17% (n = 360,000); AID 588499, 2011; further: plate controls were buffer without enzyme for full effect and enzyme alone for no effect
BoNT-F LC inh – BoNT/F light chain protease inhibitors, primary screen, biochemical, flow cytometry, MLPCN library; Botulinum neurotoxin type F light chain protease (Clostridium botulinum); Multiplex microsphere protease cleavage assay; inhibition, % at 10 µM; actives 0.22% (n = 360,000); AID 588497, 2011; in the data active means inhibition above about 35%, passing the limit was not always enough; inconclusive means no clear call, values can overlap the other calls; further: plate controls were buffer without enzyme for full effect and enzyme alone for no effect
* marks the source's active call; other numbers are inactive results; i = inactive; ? = inconclusive; · = no result shown. Unless noted, no stated cut-off is given here; in the data, active means inhibition above about 30%; inconclusive means no clear call, values can overlap the other calls; inactive means below that.

SMILES	PriA SSB inh	Anthrax LF prot	Autofluor counter	BoNT A protease	BoNT-F LC inh
O=C(NCc1ccsc1)C12CC3CC(CC(C3)C1)C2	-8	·	·	·	·
CC1=NN(c2ccc([N+](=O)[O-])cc2)C(c2ccco2)C1 (stereo not given)	5	·	·	·	·
CCCCC(=O)Nc1sc2c(c1C(=O)OCC)CCC(C=O)=C2Cl	·	4	21678*	?	7
COc1cc(OC)cc(C(=O)NN2CCCCC2)c1	-13	-1	25088*	-4	-6
CCOC(=O)C1=C(C)N=c2sc(=Cc3ccc(OCC(=O)O)cc3)c(=O)n2C1c1ccccc1 (stereo not given)	-3	·	·	·	·
CC(=O)Nc1cccc(NC(=O)CC2CCCCN2S(=O)(=O)c2ccc(C)cc2)c1 (stereo not given)	17	·	·	·	·
O=C(c1cc(=O)c2ccccc2o1)N(C(=O)N1CCCCC1)c1cccc(Cl)c1	-5	·	·	·	·
O=C(COC(=O)COc1ccc2ccccc2c1)NCC(F)(F)F	2	-6	4574	4	37*
O=C(Cc1c(C(=O)O)[nH]c2ccccc12)NCCN1CCN(c2ccccc2F)CC1	3	0	23477*	?	-4
CC(=O)Nc1cc(-c2nn(C)c(=O)c3ccccc23)ccc1N1CCCCC1	-3	-2	16582*	0	3
CS(=O)(=O)c1ccc(N2CCN(C3CC(=O)NC3=O)CC2)cc1 (stereo not given)	-5	-1	2732	0	-4
CN1NC(C(=O)Nc2nc(-c3ccccn3)cs2)=CCC1=O	124*	·	·	·	·
COc1cccc2c1OC1(CCN(C)CC1)N1N=C(c3cc(Cl)ccc3O)CC21 (stereo not given)	1	·	·	·	·
CC1CCN(S(=O)(=O)c2ccc(NC(=O)CCN3C(=O)c4ccccc4C3=O)cc2)CC1	-6	-5	19423*	2	0
CCCOC(=O)CCCN1C(=O)/C(=C2\SC(=S)N(CCCC(=O)OCCC)C2=O)SC1=S	-15	6	3940	81*	?
NC(=O)CSc1nnnn1-c1ccc(OC(F)(F)F)cc1	-5	-2	23160*	?	-6
CC(=O)Nc1ccc(S(=O)(=O)N2CCC(c3nnc(-c4ccco4)o3)CC2)cc1	-6	·	·	·	·
CCc1cc(-c2n[nH]c(C)c2Oc2ccc(C(C)C)cc2)c(O)cc1O	29	-5	22495*	?	-17
Cn1c(NC(=O)CCc2ccccc2)cc(=O)n(C)c1=O	46*	-2	5760	0	-2
CCCCc1cc(=O)oc2cc(C)cc(OCC(=O)NCC3CCC(C(=O)O)CC3)c12 (stereo not given)	-8	-2	5962	0	-6
O=C(NCCn1ncc2c(N3CCCC3)ncnc21)c1cc2ccccc2o1	-13	·	·	·	·
Cc1nc(Oc2ccccc2)nc(C)c1NC(=O)c1cccc(C(F)(F)F)c1	-15	·	·	·	·
COc1ccc(-n2c(N)c(C(=O)NCc3ccco3)sc2=S)cc1	-5	-1	3970	0	1
Cc1ccc(NC(=S)NNC(=O)c2c([N+](=O)[O-])c(C)nn2C)cc1	-8	-2	23365*	-1	-4
CCOc1cccc2sc(N(CCCn3ccnc3)C(=O)c3ccc(Cl)s3)nc12	50*	·	·	·	·
SMILES	PriA SSB inh	Anthrax LF prot	Autofluor counter	BoNT A protease	BoNT-F LC inh
C=CCn1c(O)c(C(CC)=Nc2ccccc2NC(=O)CC)c(=O)[nH]c1=O	-16	-3	20357*	?	1
CCOC(=O)c1nnn(-c2nonc2N)c1CN1CCc2ccccc2C1	8	-14	20264*	5	4
O=C(O)Cc1sc(N/N=C/c2ccncc2)nc1-c1ccccc1	i	·	·	·	·
Cc1cnc(NC(=O)C(C)N2C(=O)C3CC=CCC3C2=O)s1 (stereo not given)	-10	-2	17257*	-3	-4
CC(=NCCCn1ccnc1)c1c(O)n(Cc2ccccc2)c(=O)[nH]c1=O	-3	-13	20727*	4	3
CC1(C)C2([N+](=O)[O-])CN3CC1([N+](=O)[O-])CN(C2)C31CCCC1	-2	-2	17714*	?	-7
O=C(O)C1CCCN1S(=O)(=O)c1ccccc1 (stereo not given)	-3	0	20858*	3	5
COc1nc(OC)nc(N2CCC(C(=O)Nc3cccc4ccccc34)CC2)n1	-7	-3	23395*	-2	-4
Oc1ccccc1C=NNc1ncc(Br)cn1	-15	·	·	·	·
Cc1ccc(S(=O)(=O)NN=Cc2cn(CC(N)=O)c3ccccc23)cc1	12	·	·	·	·
COc1cccc(C(=O)NNC(=O)Cc2ccc([N+](=O)[O-])cc2)c1	-9	0	2306	0	-9
C=CCn1cnc2c(c1=O)c1nc3ccccc3nc1n2/N=C/c1cccc(OC)c1	·	0	21328*	?	8
CCOc1ccccc1C1C(C#N)=C(N)SC(N)=C1C#N	-8	21	4715	24	51*
Cc1ccc(-c2nc3cc(C)c(Br)c(C)n3c2Cc2ccsc2)cc1	·	1	6312	1	-4
COc1cc(NC(=O)N[C@H](C(=O)O)C(C)C)cc(OC)c1	-4	1	21545*	2	4
CCOC(=O)N1CCC(NC(=O)c2ccc(CNS(=O)(=O)c3ccc(F)cc3)cc2)CC1	-11	-2	17979*	-8	-7
Cc1c([N+](=O)[O-])cc(S(=O)(=O)NCCOc2ccc3c(c2)OCO3)cc1[N+](=O)[O-]	27	·	·	·	·
O=C(NCc1cnn2c1CCCC2)c1cc2ccccc2s1	-12	·	·	·	·
O=[N+]([O-])c1ccc(-[n+]2nc(-c3ccccc3)nn2-c2ccccc2)cc1	101*	-16	3824	-2	-2
Cc1ccc(C(=O)Nc2ccc(SCc3ccccn3)nn2)cc1	5	·	·	·	·
COc1ccccc1C1C(C#N)=C(N)Oc2cc(C)n(CCCn3ccnc3)c(=O)c21 (stereo not given)	-16	-5	4121	-1	0
CCOc1ccccc1NC(=O)Cn1c(=O)oc2ccccc21	-7	-1	3298	-1	-2
Nc1nc(-c2ccccn2)nc(N)c1Cc1ccccc1F	95*	4	4620	-2	4
O=C(CN1CCSCC1)N/N=C/c1ccccc1F	·	0	23296*	0	-2
CC(=O)Nc1ccc(S(=O)(=O)NCC(c2ccsc2)N2CCN(C)CC2)cc1 (stereo not given)	-7	·	·	·	·
SMILES	PriA SSB inh	Anthrax LF prot	Autofluor counter	BoNT A protease	BoNT-F LC inh
CCCSc1nc(O)c(CC)c(=O)n1C(C)CC (stereo not given)	-7	-9	19471*	?	11
c1ccc(-n2c(SCCSc3nnc(-c4cccnc4)n3-c3ccccc3)nnc2-c2cccnc2)cc1	-6	·	·	·	·
CCOC(=O)c1ccc(NC(=S)NCCCN2CCCCC2)cc1	11	0	22858*	?	0
COCc1c(C(=O)NN=C(C)c2ccccc2)nnn1-c1nonc1N	-10	·	·	·	·
CCCCNC(=O)CCC(=O)Nc1ncc(-c2ccc(C)cc2)n1C	-12	0	20268*	?	-1
CN1C(=O)c2ccccc2C(C(=O)NCc2ccccn2)C1c1cn(C)c2ccccc12 (stereo not given)	-11	·	·	·	·
